Experiment [1] in a line: ATG_E_Box_CIS: Attagene CIS-FACTORIAL HepG2 Assay for human Enhancer Box (E-box) (AID 2282936). Particulars: HepG2 E-box cis-reporter transcription, actives raise or lower the signal. In a few lines:
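Transiently transfected HepG2, endogenous TF-driven reporters, 24 h dosing. Readout: RT-PCR plus capillary electrophoresis of fluorescent reporter fragments. Gain or loss of signal fitted bidirectionally against DMSO baseline.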

Experiment [2] concerns the target Heat shock factor protein 1 (Homo sapiens) (UniProt Q00613). The experiment is described as follows: ATG_HSE_CIS: Attagene CIS-FACTORIAL HepG2 Assay for human Heat Shock Transcription Factor 1 (HSE) (AID 2282953). As to conditions: HepG2 HSE cis-reporter, Attagene RNA transcription; actives raise or lower the signal. Put shortly: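 Endogenous transcription factor activity captured via cis-promoter reporter units transfected into HepG2; treatment lasted 24 h. Fluorescence intensity of reporter fragments analysed with bidirectional curve fitting, DMSO baseline.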

The nature of experiment [3]: ATG_RORE_CIS: Attagene CIS-FACTORIAL HepG2 Assay for human RAR-related Orphan Receptor Element (RORE) (AID 2282959). Particulars: HepG2 Attagene cis-factorial RORE reporter, mRNA; actives raise or lower the signal. Put shortly:
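Fluorescence intensity of reporter-specific cDNA fragments, separated by capillary electrophoresis, gives the signal. Source: HepG2 liver cells transiently transfected with cis-element reporters and exposed 24 h; DMSO-normalized bidirectional fit.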

Experiment [4] addresses Transcription factor Sp1 (Homo sapiens) (UniProt P08047). The experiment is described as follows: ATG_Sp1_CIS: Attagene CIS-FACTORIAL HepG2 Assay for human Specificity Protein 1 (Sp1) (AID 2282961). As to conditions: HepG2 Sp1 cis-reporter transcription, actives raise or lower the signal. Put shortly:
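Sp1-driven reporter mRNA, read as capillary electrophoresis fluorescence after RT-PCR, in transiently transfected HepG2 cells dosed for 24 h; signal change in either direction relative to DMSO.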

Experiment [5] in a line: ATG_SREBP_CIS: Attagene CIS-FACTORIAL HepG2 Assay for human Sterol Regulatory Element Binding (SREBP) (AID 2282962). As to conditions: HepG2 Attagene cis-factorial SREBP reporter, mRNA; actives raise or lower the signal. Put shortly:
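Endogenous factor activity is measured in HepG2 through multiplexed reporter units under cis-element control. Following a 24 h incubation, reporter transcripts are reverse-transcribed, PCR-amplified and sized by capillary electrophoresis; activity is fitted in both directions relative to DMSO.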

Experiment [6] in a line: ATG_TCF_b_cat_CIS: Attagene CIS-FACTORIAL HepG2 Assay for human T-Cell-Factor with beta-catenin (TCF/b-cat) (AID 2282965). Particulars: HepG2 TCF/beta-catenin cis-reporter transcription, actives raise or lower the signal. In a few lines: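 Cells of the HepG2 line carry transiently transfected reporter units whose promoters respond to endogenous factors. Twenty-four hours post-dosing, reporter mRNA induction is measured by fluorescent RT-PCR and capillary electrophoresis, with DMSO as baseline.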

Experiment [7] in a line: ATG_TAL_CIS: Attagene CIS-FACTORIAL HepG2 Assay for human TAL Basal Promoter (AID 2282966).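 Note: background control endpoint measuring basal TAL promoter reporter mRNA not a specific factor.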 As to conditions: HepG2 Attagene cis-factorial TAL promoter reporter; actives raise or lower the signal. Put shortly:
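Basal-promoter background-control endpoint from a multiplexed HepG2 reporter panel. Cells were exposed 24 h, then reporter mRNA was read by RT-PCR/CE fluorescence and fitted in both directions relative to DMSO.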

Experiment [8] can be described thus: ATG_TGFb_CIS: Attagene CIS-FACTORIAL HepG2 Assay for human Transforming Growth Factor (TGF) (AID 2282967). As to conditions: HepG2 Attagene CIS TGFb reporter, mRNA transcription; actives raise or lower the signal. In a few lines:
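Bidirectional fitting relative to DMSO gave the endpoint. Underlying data: reporter mRNA from HepG2 cells carrying transiently transfected cis-regulated reporter constructs, harvested 24 h after dosing and analyzed by RT-PCR and capillary electrophoresis.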

Experiment [9] can be described thus: ATG_VDRE_CIS: Attagene CIS-FACTORIAL HepG2 Assay for human Vitamin D Receptor Element (VDRE) (AID 2282968). As to conditions: HepG2 VDRE cis-reporter transcription, actives raise or lower the signal. In a few lines:
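Transient MRTU transfection of HepG2, 24 h compound exposure. Readout: reporter transcripts via RT-PCR and capillary electrophoresis, fluorescence. Bidirectional fit vs DMSO.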

Experiment [10] addresses X-box-binding protein 1 (Homo sapiens) (UniProt P17861). The experiment is described as follows: ATG_Xbp1_CIS: Attagene CIS-FACTORIAL HepG2 Assay for human X-box Binding Protein 1 (XBP1) (AID 2282972). Particulars: HepG2 XBP1 cis-element reporter, Attagene multiplex; actives raise or lower the signal. In a few lines: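 Multiplexed cis-reporter readout in transfected HepG2 liver cells. Exposure lasted 24 hours. Activity in either direction was fitted against DMSO as negative control and baseline.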

The target in experiment [11] is Transcriptional activator Myb (Homo sapiens) (UniProt P10242). Description: ATG_Myb_CIS: Attagene CIS-FACTORIAL HepG2 Assay for human Myeloblastosis (Myb) Proto-Oncogene Transcription Factor (AID 2282986). Particulars: HepG2 Attagene CIS-FACTORIAL Myb reporter transcription; actives raise or lower the signal. Put shortly:
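Fluorescence signals from capillary electrophoresis of RT-PCR-amplified reporter cDNA give the read-out. Cells: HepG2 transfected with multiple cis-regulated reporter units. Exposure lasts 24 hours; DMSO defines baseline for gain or loss of signal.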

For experiment [12], the target named is Nuclear respiratory factor 1 (Homo sapiens) (UniProt Q16656). The experiment is described as follows: ATG_NRF1_CIS: Attagene CIS-FACTORIAL HepG2 Assay for human Nuclear Respiratory Factor 1 (NRF1) Orphan Gene (AID 2282987). As to conditions: HepG2 NRF1 cis-element reporter, Attagene multiplex; actives raise or lower the signal. In a few lines:
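Transcriptional reporter readout, one component of a 52-endpoint multiplexed HepG2 panel. Exposure 24 h; mRNA detected via RT-PCR and fluorescent capillary electrophoresis; fitting in both directions against DMSO.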

Experiment [13] in a line: ATG_NFI_CIS: Attagene CIS-FACTORIAL HepG2 Assay for human Nuclear Factor I (NFI) (AID 2282989). Particulars: HepG2 cis-regulatory reporter, NFI response element transcription; actives raise or lower the signal. In a few lines: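 Cells: human liver HepG2, transiently transfected with promoter-regulated reporter transcription units. Exposure 24 h. Detection: fluorescent RT-PCR products separated by capillary electrophoresis, normalised to DMSO negative control.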

The target in experiment [14] is Myc proto-oncogene protein (Homo sapiens) (UniProt P01106). The experiment is described as follows: ATG_Myc_CIS: Attagene CIS-FACTORIAL HepG2 Assay for human Myelocytomatosis (Myc) Proto-Oncogene Transcription Factor (AID 2282990). As to conditions: HepG2, Attagene cis-reporter transcription factor activity; actives raise or lower the signal. In a few lines: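 Fluorescence intensity of reporter-specific cDNA fragments, separated by capillary electrophoresis, gives the signal. Transfected HepG2 cells carrying cis-promoter reporter constructs are incubated with compound for 24 h; DMSO serves as baseline.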

A short description of experiment [15]: ATG_NRF2_ARE_CIS: Attagene CIS-FACTORIAL HepG2 Assay for human Nuclear Factor Erythroid 2 Related Factor 2 (NFR2) response to Antioxidant Response Elements (ARE) (AID 2282992).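 For AC50: reporter mRNA level measured by RT-PCR and capillary electrophoresis fluorescence.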 As to conditions: HepG2 Attagene ARE/NRF2 reporter, transcription factor activity; actives raise or lower the signal. Put shortly: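 Endogenous transcription factor activity in human liver HepG2 cells is tracked via a cis-element-driven reporter within a multiplexed set. mRNA induction is read by RT-PCR and capillary electrophoresis after 24 h, with DMSO as baseline.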

Experiment [16] can be described thus: ATG_Oct_MLP_CIS: Attagene CIS-FACTORIAL HepG2 Assay for human Octamer-Binding Transcription Factor (Oct) (AID 2282993). As to conditions: HepG2 Attagene cis-factorial Oct reporter, mRNA; actives raise or lower the signal. In a few lines: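 HepG2, transient MRTU transfection, cis promoter elements; 24 h dosing; RT-PCR/CE fluorescence read-out of reporter mRNA; fit both directions vs DMSO.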

Experiment [17] has as its target Cellular tumor antigen p53 (Homo sapiens) (UniProt P04637). The experiment is described as follows: ATG_p53_CIS: Attagene CIS-FACTORIAL HepG2 Assay for human p53 Transcription Factor (AID 2282994). As to conditions: HepG2 p53 cis-element reporter, Attagene mRNA; actives raise or lower the signal. Put shortly: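 Steps: transfect HepG2 with multiplexed cis reporter constructs; dose chemicals 24 h; extract RNA, reverse-transcribe, PCR-amplify reporter sequences; FAM-label, HpaI-digest, resolve fragments by CE. Activity fitted both directions relative to DMSO.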

Experiment [18] addresses Peroxisome proliferator-activated receptor gamma (Homo sapiens) (UniProt P37231). Description: ATG_PPARg_TRANS: Attagene TRANS-FACTORIAL HepG2 Assay for human Peroxisome Proliferator-activated Receptor-gamma (PPARg) (AID 2283007; active = hit-call score of the fitted dose curve at least 0.9, where 1 is the maximum). In a few lines:
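Multiplexed reporter transcription units in HepG2, 24 h dosing, reporter transcripts quantified by fluorescent RT-PCR and capillary electrophoresis. Increase over DMSO scored.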

The nature of experiment [19]: ATG_PPRE_CIS: Attagene CIS-FACTORIAL HepG2 Assay for human Peroxisome Proliferator-activated Response Element (PPRE) (AID 2282958). Particulars: HepG2 PPRE cis-element reporter, Attagene transcription factor profiling; actives raise or lower the signal. Put shortly:
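Multiplexed reporter transcription units under cis-regulatory promoters were transfected into HepG2 cells to capture endogenous factor activity. A 24 h incubation preceded RNA isolation and fluorescent RT-PCR fragment analysis.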

Experiment [20] is described as follows: ATG_M_32_TRANS: Attagene TRANS-FACTORIAL HepG2 Assay for M32 Transcription Factor (Internal Marker) (AID 2282984; active = hit-call score of the fitted dose curve at least 0.9, where 1 is the maximum;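 note: transcript level of a background control reporter unit measured by RT-PCR and capillary electrophoresis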). Particulars: HepG2 Attagene TRANS M32 internal marker reporter. Put shortly:
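Read-out: fluorescent reporter cDNA fragments resolved by capillary electrophoresis after RT-PCR of total RNA. Transfected HepG2 cells were exposed to chemical for 24 h. Activity scored in the positive direction relative to DMSO.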

Results filed as inconclusive are left out. Active and inactive are the calls of the source. Rule for the calls, unless noted: active = hit-call score of the fitted dose curve at least 0.9, where 1 is the maximum; inactive = score below 0.9.

The AC50 is the concentration giving half of the maximal activity seen.

Chain of Transcriptional activator Myb (Homo sapiens) (P10242 whole entry, looked up): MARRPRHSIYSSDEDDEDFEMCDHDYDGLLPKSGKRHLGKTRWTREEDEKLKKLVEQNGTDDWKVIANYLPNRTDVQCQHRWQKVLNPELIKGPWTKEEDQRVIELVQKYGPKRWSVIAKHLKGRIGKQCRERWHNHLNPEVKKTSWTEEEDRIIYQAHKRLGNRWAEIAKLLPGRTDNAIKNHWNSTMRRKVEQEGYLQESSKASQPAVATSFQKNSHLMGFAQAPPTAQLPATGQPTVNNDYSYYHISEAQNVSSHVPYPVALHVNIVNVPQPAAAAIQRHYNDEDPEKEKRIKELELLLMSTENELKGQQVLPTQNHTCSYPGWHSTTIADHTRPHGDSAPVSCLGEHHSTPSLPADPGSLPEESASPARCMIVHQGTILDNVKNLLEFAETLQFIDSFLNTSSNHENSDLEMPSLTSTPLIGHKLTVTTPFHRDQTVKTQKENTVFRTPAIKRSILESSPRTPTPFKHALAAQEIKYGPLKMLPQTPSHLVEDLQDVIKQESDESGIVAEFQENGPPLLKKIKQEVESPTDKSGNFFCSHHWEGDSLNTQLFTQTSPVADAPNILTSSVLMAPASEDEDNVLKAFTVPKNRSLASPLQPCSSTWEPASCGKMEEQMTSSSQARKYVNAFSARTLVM
Chain of Heat shock factor protein 1 (Homo sapiens) (Q00613 whole entry, looked up, the tested form may be a part): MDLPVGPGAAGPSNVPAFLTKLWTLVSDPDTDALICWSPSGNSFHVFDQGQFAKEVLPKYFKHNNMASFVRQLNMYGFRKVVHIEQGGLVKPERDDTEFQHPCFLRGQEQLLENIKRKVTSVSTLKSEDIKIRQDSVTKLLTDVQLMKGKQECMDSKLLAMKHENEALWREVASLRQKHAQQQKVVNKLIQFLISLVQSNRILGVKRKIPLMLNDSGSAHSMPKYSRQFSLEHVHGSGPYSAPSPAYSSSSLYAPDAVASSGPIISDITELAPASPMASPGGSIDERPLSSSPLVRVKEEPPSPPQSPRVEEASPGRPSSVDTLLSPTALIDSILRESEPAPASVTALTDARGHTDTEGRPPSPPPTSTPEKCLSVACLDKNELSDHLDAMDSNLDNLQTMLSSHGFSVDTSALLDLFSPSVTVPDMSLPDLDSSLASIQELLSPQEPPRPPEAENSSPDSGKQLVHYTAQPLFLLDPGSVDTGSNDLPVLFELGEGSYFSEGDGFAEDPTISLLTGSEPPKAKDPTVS
Chain of Nuclear respiratory factor 1 (Homo sapiens) (Q16656 whole entry, looked up): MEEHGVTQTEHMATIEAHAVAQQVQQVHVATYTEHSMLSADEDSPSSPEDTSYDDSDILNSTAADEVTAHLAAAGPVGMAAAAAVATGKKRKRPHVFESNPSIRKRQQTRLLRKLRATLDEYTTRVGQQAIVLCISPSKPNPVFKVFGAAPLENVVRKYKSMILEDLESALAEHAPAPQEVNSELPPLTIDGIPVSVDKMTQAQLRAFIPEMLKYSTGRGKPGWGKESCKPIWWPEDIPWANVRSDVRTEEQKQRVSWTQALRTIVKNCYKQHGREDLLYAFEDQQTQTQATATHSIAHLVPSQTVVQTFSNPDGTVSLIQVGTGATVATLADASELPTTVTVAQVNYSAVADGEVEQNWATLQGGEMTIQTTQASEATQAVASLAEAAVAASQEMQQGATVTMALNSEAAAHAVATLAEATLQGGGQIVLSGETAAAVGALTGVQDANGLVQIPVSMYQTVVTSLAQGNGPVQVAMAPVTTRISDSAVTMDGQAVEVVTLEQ
Chain of Peroxisome proliferator-activated receptor gamma (Homo sapiens) (P37231 whole entry, looked up): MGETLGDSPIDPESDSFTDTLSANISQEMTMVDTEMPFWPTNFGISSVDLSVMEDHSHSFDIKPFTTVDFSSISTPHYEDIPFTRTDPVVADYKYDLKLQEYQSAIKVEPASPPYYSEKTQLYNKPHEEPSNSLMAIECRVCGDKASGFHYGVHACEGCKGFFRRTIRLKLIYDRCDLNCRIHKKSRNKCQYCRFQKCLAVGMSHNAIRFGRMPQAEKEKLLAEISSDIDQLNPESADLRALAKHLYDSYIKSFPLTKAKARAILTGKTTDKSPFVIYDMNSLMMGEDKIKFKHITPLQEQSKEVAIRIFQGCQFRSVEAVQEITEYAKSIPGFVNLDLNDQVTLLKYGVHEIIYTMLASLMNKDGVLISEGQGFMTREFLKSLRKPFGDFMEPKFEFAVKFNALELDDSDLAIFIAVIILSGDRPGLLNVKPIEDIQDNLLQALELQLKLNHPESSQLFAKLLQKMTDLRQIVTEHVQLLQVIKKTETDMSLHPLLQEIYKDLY
Chain of Cellular tumor antigen p53 (Homo sapiens) (P04637 whole entry, looked up, the tested form may be a part): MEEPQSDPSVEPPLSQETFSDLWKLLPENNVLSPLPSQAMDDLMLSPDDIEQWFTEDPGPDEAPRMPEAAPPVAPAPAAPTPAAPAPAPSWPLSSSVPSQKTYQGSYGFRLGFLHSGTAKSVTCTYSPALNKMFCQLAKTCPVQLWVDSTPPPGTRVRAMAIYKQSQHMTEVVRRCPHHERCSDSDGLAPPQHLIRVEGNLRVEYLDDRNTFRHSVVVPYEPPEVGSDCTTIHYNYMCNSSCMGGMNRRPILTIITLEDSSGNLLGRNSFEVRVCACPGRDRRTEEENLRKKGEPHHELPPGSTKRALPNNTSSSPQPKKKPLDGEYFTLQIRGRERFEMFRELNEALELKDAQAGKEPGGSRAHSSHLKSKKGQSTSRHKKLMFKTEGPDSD
Chain of Myc proto-oncogene protein (Homo sapiens) (P01106 whole entry, looked up, the tested form may be a part): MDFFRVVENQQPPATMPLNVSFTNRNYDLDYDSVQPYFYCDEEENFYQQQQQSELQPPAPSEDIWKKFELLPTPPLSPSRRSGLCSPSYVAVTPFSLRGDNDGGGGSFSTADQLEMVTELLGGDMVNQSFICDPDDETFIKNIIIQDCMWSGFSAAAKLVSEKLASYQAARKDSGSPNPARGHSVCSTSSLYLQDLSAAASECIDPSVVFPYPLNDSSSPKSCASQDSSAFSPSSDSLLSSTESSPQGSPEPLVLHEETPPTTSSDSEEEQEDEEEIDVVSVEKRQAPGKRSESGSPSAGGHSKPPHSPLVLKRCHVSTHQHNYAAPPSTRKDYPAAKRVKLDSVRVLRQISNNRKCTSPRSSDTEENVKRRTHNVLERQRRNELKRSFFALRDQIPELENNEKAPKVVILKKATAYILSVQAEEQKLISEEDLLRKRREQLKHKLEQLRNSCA
Chain of X-box-binding protein 1 (Homo sapiens) (P17861 whole entry, looked up): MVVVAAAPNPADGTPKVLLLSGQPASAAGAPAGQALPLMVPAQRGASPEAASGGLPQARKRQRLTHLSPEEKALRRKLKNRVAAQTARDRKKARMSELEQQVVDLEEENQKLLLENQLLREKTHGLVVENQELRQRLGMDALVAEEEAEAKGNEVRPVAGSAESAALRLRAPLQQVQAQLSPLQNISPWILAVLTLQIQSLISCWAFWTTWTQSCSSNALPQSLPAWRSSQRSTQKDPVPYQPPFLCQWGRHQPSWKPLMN
Chain of Transcription factor Sp1 (Homo sapiens) (P08047 whole entry, looked up): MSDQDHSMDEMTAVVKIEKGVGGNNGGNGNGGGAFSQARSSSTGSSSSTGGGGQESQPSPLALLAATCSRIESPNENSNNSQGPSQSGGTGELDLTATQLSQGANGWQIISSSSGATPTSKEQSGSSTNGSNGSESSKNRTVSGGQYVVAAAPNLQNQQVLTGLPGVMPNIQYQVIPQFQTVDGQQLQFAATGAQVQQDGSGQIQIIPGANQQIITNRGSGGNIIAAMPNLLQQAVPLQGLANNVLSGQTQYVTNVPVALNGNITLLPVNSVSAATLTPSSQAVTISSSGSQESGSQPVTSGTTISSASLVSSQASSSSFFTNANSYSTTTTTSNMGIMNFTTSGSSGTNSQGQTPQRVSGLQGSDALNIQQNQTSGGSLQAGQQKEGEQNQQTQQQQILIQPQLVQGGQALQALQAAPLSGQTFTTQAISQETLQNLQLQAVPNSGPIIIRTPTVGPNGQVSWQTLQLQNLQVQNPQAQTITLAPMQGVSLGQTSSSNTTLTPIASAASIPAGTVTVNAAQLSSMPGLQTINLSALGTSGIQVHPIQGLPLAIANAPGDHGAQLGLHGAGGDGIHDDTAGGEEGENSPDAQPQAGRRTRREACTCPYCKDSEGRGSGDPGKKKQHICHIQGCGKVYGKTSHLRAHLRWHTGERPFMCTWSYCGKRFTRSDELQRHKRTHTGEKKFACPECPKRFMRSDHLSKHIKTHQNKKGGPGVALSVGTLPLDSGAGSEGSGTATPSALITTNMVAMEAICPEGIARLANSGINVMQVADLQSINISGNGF

Consider `[Cl-].[Cl-].[Cl-].[Yb+3]`, for which the result in [1], in experiment [2], in experiment [3], in experiment [4], in [5] and in experiment [6] was inactive. Also, the outcome in [7], in [8], in experiment [9], in experiment [10], in [11] and in [12] was inactive. Moreover, the result in [13], in experiment [14], in experiment [15], in experiment [16], in [17] and in [18] was inactive.

As to `CCCCOC(=O)CCC(=O)OCCCC`, the outcome in experiment [1], in experiment [2], in experiment [19], in [3], in experiment [4] and in [5] was inactive. In addition, the outcome in [6], in experiment [7], in experiment [8], in [10], in [20] and in [11] was inactive. Besides, the molecule was classed as inactive in [12], in [13], in experiment [14], in experiment [15], in experiment [16] and in experiment [17].

On to `C=CCN(CC=C)C(=O)C(Cl)Cl`, for which the result in [1], in [2], in experiment [19], in experiment [3], in experiment [4] and in [5] was inactive. In addition, the molecule was called inactive in experiment [6], in experiment [7], in experiment [8], in experiment [9], in [10] and in experiment [11]. The call in [12], in experiment [13], in [14], in experiment [16], in experiment [17] and in experiment [18] was inactive. Moreover, the AC50 in experiment [15] is 50.9 µM (active).

On to `CCOP(=O)(OCC)OCC`, for which the outcome in experiment [1], in experiment [2], in experiment [19], in [3], in experiment [4] and in [5] was inactive. In addition, the call in experiment [6], in experiment [7], in [8], in experiment [9], in experiment [10] and in [20] was inactive. Besides, the molecule was called inactive in experiment [11], in experiment [12], in experiment [14], in experiment [15], in experiment [16] and in experiment [17]. Besides, in experiment [18], the molecule was classed as inactive.

For `CC1(C)C(=O)NC(=O)NC1=O`, the molecule was called inactive in [2], in experiment [3], in experiment [4], in experiment [5], in experiment [6] and in experiment [7]. Also, the call in [8], in experiment [9], in [10], in experiment [20], in experiment [11] and in experiment [12] was inactive. Moreover, the outcome in experiment [13], in experiment [14], in experiment [15], in experiment [16], in experiment [17] and in experiment [18] was inactive.

As for `CCCCCCCCCCCCCCCC[N+](C)(C)C`, the AC50 in [1] was 48.7 µM (active); in [6], 5.71 µM (active); in experiment [7], 138 µM (active); in experiment [9], 9.16 µM (active); in experiment [11], 24.5 µM (active); in experiment [12], 26 µM (active). Also, the values for the AC50 in experiment [16] and in experiment [18] were 26.8 µM (active) and 27.4 µM (active), respectively. Also, the result in [2], in [19], in experiment [3], in experiment [4], in [5] and in experiment [8] was inactive. For the same molecule, the molecule was classed as inactive in experiment [10], in [20], in experiment [13], in experiment [14] and in experiment [15].

As to `CCCOC(=O)c1ccccc1C(=O)OCCC`, the result in [1], in [2], in experiment [19], in experiment [3], in experiment [4] and in experiment [5] was inactive. Also, the molecule was classed as inactive in experiment [6], in experiment [7], in experiment [8], in experiment [10], in [20] and in experiment [11]. Besides, the molecule was called inactive in [12], in [13], in experiment [14], in experiment [15], in [16] and in experiment [17]. Besides, the AC50 in [18] was 86.3 µM (active).

Values taken from PubChem BioAssay (EPA / NIEHS).
